Laboratory results as given in PubChem BioAssay AID651598 (Sanford-Burnham Center for Chemical Genomics, 2012).
Several values for one entry are separate records, joined by “and”; a condition that tells them apart may be missing. Equal values may be shown once.

What follows are molecules tested against Apelin receptor (Homo sapiens) (UniProt P35414) (assay: APJ beta-arrestin recruitment blockade alongside CXCR6 – cell-based, DiscoveRx, panel, CHO-K1, counter-screen for CXCR6 antagonist project, SAR follow-up (AID 651598)). Settings: CHO-K1 PathHunter beta-arrestin luminescence, antagonist mode; run 6, at 80 µM (top of the series).
Apelin receptor (Homo sapiens), sequence (P35414 whole entry, looked up): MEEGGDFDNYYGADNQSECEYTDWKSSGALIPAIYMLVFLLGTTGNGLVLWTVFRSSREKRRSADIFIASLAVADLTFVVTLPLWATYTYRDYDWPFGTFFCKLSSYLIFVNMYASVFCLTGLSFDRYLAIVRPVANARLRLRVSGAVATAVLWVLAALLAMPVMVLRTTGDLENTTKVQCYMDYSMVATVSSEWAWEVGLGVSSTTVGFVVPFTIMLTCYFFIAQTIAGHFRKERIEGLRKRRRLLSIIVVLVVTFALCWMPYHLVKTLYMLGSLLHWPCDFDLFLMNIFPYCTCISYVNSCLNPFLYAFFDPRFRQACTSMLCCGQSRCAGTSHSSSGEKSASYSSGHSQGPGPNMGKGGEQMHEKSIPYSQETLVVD
In the case of `COc1cc(C(=O)NC2CCN(CC(=O)Nc3ccccc3)CC2)cc(OC)c1OC`, the inhibition is reported as -2.93%.
For `COc1cc(C(=O)NC2CC3CCCC(C2)N3CC(=O)Nc2ccccc2)cc(OC)c1OC` (stereo not drawn), the inhibition was 9.24% and -4.02% and 20.6%.
For `COc1cc(C(=O)NC2CC3CCC(C2)N3CC(=O)Nc2ccccc2)cc(OC)c1OC` (stereo not drawn), the inhibition was 10.4% and -17.1%.
